Values joined by “and” are separate entries in the source; they are usually repeats but may differ in a detail not shown here. Identical values can stand only once.
Experiments:
Assay in all cases: thermal shift delta Tm vs DMSO control; higher = stronger stabilization (binding)
Details in all cases: 12.5 µM; protein concentration 2 µM
[1] = test system: LOC_OS04G57630-cb004
Method in brief: (§1)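 The melting temperature shift given here is a triplicate mean, measured against protein that received only DMSO. Melting temperatures came from Boltzmann fits of differential scanning fluorimetry data on E. coli-expressed, purified rice kinase domain constructs. Each 19.5 μl well contained 2 μM kinase, 100 mM potassium phosphate pH 7.5, 150 mM NaCl, 10% glycerol, 5 × SYPRO Orange and compound in DMSO. Plates were scanned from 25°C to 95°C at 0.05°C/s.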

[2] = test system: LOC_OS05G07850-cb002
Method in brief: as §1

[3] = test system: LOC_OS05G16824-cb004
Method in brief: as §1

[4] = test system: LOC_OS05G28520-cb001
Method in brief: as §1

[5] = test system: LOC_OS05G30820-cb001
Method in brief: as §1

[6] = test system: LOC_OS05G43570-cb004
Method in brief: as §1

[7] = test system: LOC_OS06G16330-cb003
Chain of LOC_OS06G16330-cb003 (as listed by the source): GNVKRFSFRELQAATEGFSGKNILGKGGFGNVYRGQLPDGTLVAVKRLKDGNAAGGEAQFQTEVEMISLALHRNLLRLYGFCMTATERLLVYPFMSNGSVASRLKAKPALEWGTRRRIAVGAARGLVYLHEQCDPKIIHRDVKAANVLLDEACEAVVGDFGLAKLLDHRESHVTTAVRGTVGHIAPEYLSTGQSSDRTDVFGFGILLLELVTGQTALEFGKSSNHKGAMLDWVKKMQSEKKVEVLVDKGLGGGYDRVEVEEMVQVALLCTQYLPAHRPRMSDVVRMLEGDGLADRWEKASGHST
Method in brief: as §1

[8] = test system: T1, LOC_OS06G22820-cb001
T1 sequence (whole entry): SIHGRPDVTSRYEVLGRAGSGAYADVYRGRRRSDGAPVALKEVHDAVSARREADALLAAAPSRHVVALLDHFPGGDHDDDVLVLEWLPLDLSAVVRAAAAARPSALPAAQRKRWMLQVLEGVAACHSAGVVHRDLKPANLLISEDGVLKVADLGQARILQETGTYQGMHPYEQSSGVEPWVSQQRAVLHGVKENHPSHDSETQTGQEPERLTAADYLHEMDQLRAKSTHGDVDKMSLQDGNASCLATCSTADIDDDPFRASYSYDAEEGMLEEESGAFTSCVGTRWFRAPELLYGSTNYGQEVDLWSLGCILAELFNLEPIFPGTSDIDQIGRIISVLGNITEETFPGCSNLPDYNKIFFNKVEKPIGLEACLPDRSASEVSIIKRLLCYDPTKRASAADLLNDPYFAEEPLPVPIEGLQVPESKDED
Method in brief: as §1

[9] = test system: LOC_OS07G06570-cb004
Method in brief: as §1

[10] = test system: LOC_OS07G07230-cb001
Method in brief: as §1

Compound | thermal shift delta Tm [1] | thermal shift delta Tm [2] | thermal shift delta Tm [3] | thermal shift delta Tm [4] | thermal shift delta Tm [5] | thermal shift delta Tm [6] | thermal shift delta Tm [7] | thermal shift delta Tm [8] | thermal shift delta Tm [9] | thermal shift delta Tm [10]
CN(c1ncccc1CNc1nc(Nc2ccc3c(c2)CC(=O)N3)ncc1C(F)(F)F)S(C)(=O)=O | 1.44 °C and 2.05 °C | 8.97 °C and 9.58 °C | 9.12 °C and 9.67 °C | 0.98 °C and 1.52 °C | 4.26 °C and 3.92 °C | 0.77 °C and 0.58 °C | 4.21 °C and 5.5 °C | -0.01 °C and -0.19 °C | 0.81 °C and 1.35 °C | 0.45 °C and 0.44 °C
O=C(NCc1ccccc1)c1csc(Nc2ccncn2)n1 [Thiazovivin] | 0.16 °C | 2.6 °C | -1.42 °C | 0.2 °C | 0.36 °C | 1.22 °C | 0.41 °C | 0.56 °C | 0.66 °C | -0.04 °C
Oc1ccc(Nc2nc(-c3ccc(Cl)cc3)cs2)cc1 | 0.01 °C | 3.59 °C | -0.03 °C | 0.45 °C | 1.05 °C | -0.07 °C | 0.92 °C | 0.79 °C | -0.41 °C | 0.38 °C
CNC(=O)c1cccc(-c2ccc3c(N4CCOC[C@@H]4C)nc(N4CCOC[C@@H]4C)nc3n2)c1 [Vistusertib (AZD2014)] | -0.14 °C | 0.07 °C | -6.13 °C | -0.26 °C | 0.67 °C | 0.5 °C | 0.19 °C | 0.59 °C | 0.64 °C | 0.29 °C
Cc1ccc(Nc2nccc(N(C)c3ccc4c(C)n(C)nc4c3)n2)cc1S(N)(=O)=O [Pazopanib] | 1.64 °C | 7.82 °C | 3.43 °C | 0.62 °C | 0.59 °C | -0.2 °C | 4.07 °C | 0.36 °C | 1.66 °C | 0.5 °C
CNC(=O)c1cc(Oc2ccc3nc(N[C@@H]4CCCC[C@H]4O)sc3c2)ccn1 | 0.41 °C | 0.33 °C | 2.01 °C | 0.77 °C | 0.47 °C | 0.57 °C | 0.27 °C | 0.57 °C | 0.18 °C | 0 °C
Cc1c(C(=O)Nc2ccc(Oc3ccnc4[nH]cc(-c5ccccc5)c34)c(F)c2)c(=O)n(-c2ccc(F)cc2)n1C | 0.42 °C | 14.4 °C | 1.37 °C | 0.13 °C | 0.63 °C | 0.25 °C | 6.4 °C | 0.86 °C | 1.05 °C | -0.13 °C
CN1c2ccccc2C(=O)Nc2cnc(Nc3ccc(N4CCC(O)CC4)cc3)nc21 | 2.68 °C | 11.7 °C | 3.76 °C | 0.16 °C | 1.15 °C | 0.33 °C | 8.37 °C | 0.43 °C | 0.89 °C | 1.4 °C
CCN1CCN(Cc2ccc(C(=O)Nc3ccc(C)c(Oc4ccc5c(c4)CC(=O)N5)c3)cc2C(F)(F)F)CC1 | 0.33 °C | -0.13 °C | 2.03 °C | 0.4 °C | 0.41 °C | 0.42 °C | 0.43 °C | 0.56 °C | 0.16 °C | 0.28 °C
CN(c1ccccc1CNc1nc(Nc2ccc3c(c2)CC(=O)N3)ncc1C(F)(F)F)S(C)(=O)=O | 3.74 °C | 11.3 °C | 11.6 °C | 2.32 °C | 4 °C | 0.97 °C | 7.19 °C | -0.04 °C | 1.23 °C | 0.27 °C

From the supplement of paper PMC9694430
